High-throughput results deposited in PubChem by National Center for Advancing Translational Sciences (NCATS).
Only some compounds are listed: those with a hit (about 2.4% of all), similar ones and a draw of the others.
POLI inh = inhibitors of human DNA polymerase iota. Pol iota fluorescent replication assay, 10 min. 1% of 390,000 active. AID 588590. Potency, µM (series often up to 115 µM), without a hit: top-dose activity, negative = inhibition, actives largely listed as inhibitors
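Fluorescent replication assay read twice, at 0 min and 10 min after adding 50 nM (final) substrate. Enzyme (10 nM) and compounds were first incubated 15 min at room temperature; enzyme-free buffer wells were negative controls.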
FEN1 inh-1 = inhibitors of human flap endonuclease 1 | P39748 | AID 588795 | Potency, µM (top dose mostly 114 µM), inactives show at the highest dose activity change, negative = inhibition, hits mostly inhibitors | Recombinant FEN1 flap cleavage, fluorescence, 15 min | 0.35% of 390,000 active; also: % is scaled to controls: 0 for no effect and ±100 for the full control effect; nearly all actives have a fitted effect of over 65% in size
Target sequence (P39748 whole entry, looked up): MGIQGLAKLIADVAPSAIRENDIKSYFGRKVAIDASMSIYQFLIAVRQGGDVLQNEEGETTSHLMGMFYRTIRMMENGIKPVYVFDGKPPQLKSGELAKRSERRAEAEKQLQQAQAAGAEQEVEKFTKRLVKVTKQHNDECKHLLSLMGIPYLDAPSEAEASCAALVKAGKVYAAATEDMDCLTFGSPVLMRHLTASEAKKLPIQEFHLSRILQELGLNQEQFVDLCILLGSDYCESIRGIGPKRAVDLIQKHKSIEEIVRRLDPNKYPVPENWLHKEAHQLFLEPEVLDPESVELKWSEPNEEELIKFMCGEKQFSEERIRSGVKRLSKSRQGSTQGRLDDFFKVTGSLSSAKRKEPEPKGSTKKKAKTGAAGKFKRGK
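FEN1 at 10 nM preincubated with compounds 15 min at room temperature, then flap DNA substrate added at 50 nM final. Signal read at 0 and 15 min; concentration-response fitted with four-parameter Hill equation.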
Pol eta inh-1 = DNA polymerase eta (human) inhibition. Q9Y253. recombinant Pol eta, fluorescent DNA replication assay. Potency, µM (titrated, usually from 114 µM), without a hit: at the highest dose activity change, negative = inhibition, most hits filed as inhibitors. 1.2% of 390,000 active. AID 588591; also: % is scaled to controls: 0 for no effect and ±100 for the full control effect
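Pol eta at 10 nM preincubated with compounds 15 min at room temperature; reaction started with fluorescent substrate (50 nM final) and read kinetically at 0 and 10 min.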
WRN helicase inh = WRN helicase (human) inhibition; Q14191; WRN helicase unwinding, fluorescent forked duplex, kinetic; Potency, µM (top dose mostly 114 µM), for inactives: at the highest dose activity change, negative = inhibition, most hits filed as inhibitors; 0.46% of 360,000 active; AID 651768; also: % is scaled to controls: 0 for no effect and ±100 for the full control effect; nearly all actives have a fitted effect of over 55% in size
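Kinetic fluorescence helicase assay: unwinding of a quenched forked DNA duplex (100 nM final) with 2 mM ATP final raises red fluorescence (525/598 nm). Compounds sat 15 min at room temperature with 20 nM WRN beforehand.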
POLB inh = blocks human DNA polymerase beta activity; Pol beta primer extension/strand displacement, fluorescence kinetic; AID 485314; Potency, µM (doses to about 114 µM), without a hit: at the highest dose activity change, negative = inhibition, hits mostly inhibitors; P06746; 1.3% of 340,000 active; also: % is scaled to controls: 0 for no effect and ±100 for the full control effect
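10 nM enzyme + cpd, 15 min RT; start with substrate 50 nM final; read 0 min and after 10 min RT. Corrected, normalized data; 4-parameter Hill curve fit.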
Pol kappa inh-1 = blocks human DNA polymerase kappa activity; Q9UBT6; purified Pol kappa, fluorescent DNA synthesis assay, 10 min; Potency, µM (doses to about 107 µM), for inactives: top-dose activity, negative = inhibition, hits mostly inhibitors; 0.53% of 400,000 active; AID 588579; also: % is scaled to controls: 0 for no effect and ±100 for the full control effect
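Activity was followed as the change in fluorescence between reads at 0 and 10 min after starting the reaction with 50 nM substrate. Beforehand, 10 nM polymerase had been preincubated with compound for 15 min at room temperature.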
TbPGK inh = validation of Trypanosoma brucei phosphoglycerate kinase inhibitors | shares compounds with Pol kappa inh-1 | TbPGK coupled GAPDH assay, Kinase-Glo luminescence | Potency, µM (doses to about 57.5 µM), without a hit: top-dose activity change, negative = inhibition, most hits filed as inhibitors | 79% of 500 active | AID 686980; also: % is scaled to controls: 0 for no effect and ±100 for the full control effect; nearly all actives have a fitted effect of over 65% in size
POLI cherry-pick = Inhibitors of human DNA polymerase iota, confirmation; 77% of 1,500 active; Potency, µM, actives largely listed as inhibitors; Pol iota primer extension, TAMRA/BHQ fluorescence; shares compounds with Pol kappa inh-1
Pol kappa inh-2 = Pol kappa (human) inhibition, cherry-pick confirmation; shares compounds with Pol eta inh-1; purified Pol-kappa, fluorescent strand-displacement substrate; Potency, µM, most hits filed as inhibitors; 76% of 920 active
Pol eta inh-2 = Pol eta (human) inhibition, cherry-pick confirmation | Pol eta primer extension, TAMRA/BHQ fluorescence, 10 min | Potency, µM, usual class: inhibitors | 64% of 2,600 active | shares compounds with Pol eta inh-1
FEN1 inh-2 = confirmation of human FEN1 inhibitors; shares compounds with FEN1 inh-1; FEN1 flap cleavage, TAMRA/BHQ2 fluorogenic DNA substrate; Potency, µM, most hits filed as inhibitors; 79% of 880 active; AID 720498; also: nearly all actives have a fitted effect of over 60% in size
Starred values were filed as active, the others as inactive; ? = inconclusive; nt = no result shown; [ ] = another dose, or the depositor's remark. Calls follow the shape of the dose curve; as a rule, active = well fitted curve in the direction sought with a large enough effect; inconclusive = small, poorly fitted or top-dose-only effect, or another doubt; inactive = no such curve, though single readings can be large; an effect the other way counts as inactive or inconclusive. Potency is read from the fitted curve at half-maximal effect.

SMILES	POLI inh	FEN1 inh-1	Pol eta inh-1	WRN helicase inh	POLB inh	Pol kappa inh-1	POLI cherry-pick	Pol kappa inh-2	Pol eta inh-2	FEN1 inh-2	others
CCn1c2ccccc2c2cc(/C=C3/C=Cc4ccccc43)ccc21	3%	-23%	nt	nt	nt	-7%	nt	nt	nt	nt
O=Cc1coc2ccc3ccccc3c2c1=O	168%	2%	-8%	?	?	-25%	nt	nt	nt	nt	TbPGK inh=?
O=C1CC(=O)NC(SCC(=O)Nc2ccccc2[N+](=O)[O-])=N1	2.8µM*	?	5.6µM*	40µM*	?	40µM*	12*	nt	6*	?	TbPGK inh=10µM*
O=c1cc2c(=O)oc3cc(O)c(O)oc3c2c(O)c1O	1.1µM*	7.1µM*	0.71µM*	?	0.35µM*	2.8µM*	1.1*	0.95*	1.2*	8.5*	TbPGK inh=?
COc1ccc2c([N+](=O)[O-])c(Cl)[nH]c2c1	11µM*	18µM*	20µM*	-20%[11.6 µM]	-20%	50µM*	38*	nt	27*	34*
COc1cc(OC)c(-c2c3cc(O)c(=O)cc-3oc3cc(O)c(O)cc23)cc1OC	nt	50µM*	nt	2.4µM*	20µM*	?	1.3*	19*	67*	34*
O=C1/C(=C\c2c(NCCOCCO)nc3ccccn3c2=O)SC(=S)N1Cc1ccco1	?	?	79µM*	22µM*	18µM*	?	?	nt	nt	85*
O=C(O)c1cc(N/N=C/c2ccncc2)ccc1Cl	13%	5%	4%	-14%	5%	-14%	nt	nt	nt	nt
O=C(O)c1ccc(NS(=O)(=O)c2ccc3c(c2)C2C=CCC2C(c2ccccc2F)N3)cc1 (stereo not drawn)	?	40µM*	10µM*	35µM*	?	35µM*	38*	nt	19*	30*
C=C(C)C(=O)Nc1cccc(C2=NOC3(C2)C[C@@H](C(N)=O)N(C(=O)CC(c2ccccc2)c2ccccc2)C3)c1 (stereo partly drawn)	?	-13%	4µM*	?	13µM*	35µM*	75*	nt	30*	nt	TbPGK inh=3.3µM*
Cc1ccc(NC(=O)CN2C(=O)N/C(=C/c3ccccc3OCc3cccc(C(=O)O)c3)C2=O)cc1	20µM*	71µM*	25µM*	50µM*	35µM*	?	42*	nt	?	76*	TbPGK inh=16µM*
Oc1ccc(/C=N/Nc2ccc(Cl)nn2)c(O)c1O	?	?	10µM*	?	18µM*	?	17*	nt	30*	38*
O=C1[C@H](Cc2ccccc2)NC/C=C\C[C@@H](c2ccco2)N1Cc1ccccc1	27%	-7%	nt	nt	nt	-4%	nt	nt	nt	nt
CCc1ccc(C(=O)c2cn(CC(=O)Nc3ccc4c(c3)OCO4)c3ccc(OC)cc3c2=O)cc1	?	32µM*	45µM*	nt	10µM*	-22%	21*	17*	?	67*
CC1=C(C)C(=O)C(C(CCCCCC(=O)O)c2ccccc2)=C(C)C1=O (stereo not drawn)	nt	nt	nt	nt	nt	-2%[19.4 µM]	nt	nt	nt	nt
Cn1c(C(=O)NN)cc2cc(Oc3ccccc3)ccc21	-18%	-5%	-19%	-5%	5%	1%	nt	nt	nt	nt
Cc1ccc(NS(=O)(=O)c2cc([N+](=O)[O-])ccc2NNC(=S)Nc2cc(C)ccc2C)c(C)c1	3%	-16%	-10%	-23%	2%	0%	nt	nt	nt	nt
CCN(CCCNc1cc2c(c(N)c1S(=O)(=O)O)C(=O)c1ccccc1C2=O)c1ccccc1	nt	nt	25µM*	5%[11.6 µM]	nt	nt	67*	?	76*	?
CCC(C(=O)Nc1cc(C(F)(F)F)ccc1Cl)n1nc(C)c2sc3ccccc3c2c1=O (stereo not drawn)	2%	-7%	-20%	nt	4%	-1%	nt	nt	nt	nt
COc1cc(OC)c(-c2nn3c(-c4cc(C)[nH]n4)nnc3s2)cc1OC	1%	0%	nt	nt	nt	-4%	nt	nt	nt	nt
CC(=O)Nc1ccc(-n2nnnc2SCC(=O)Nc2cccc(NC(=O)c3ccco3)c2)cc1	28µM*	?	?	9%	?	-55%	53*	nt	?	?
CC(=O)Nc1sc2c(c1-c1nc3ccccc3s1)CCN(C)C2	nt	nt	nt	nt	nt	nt	38*	nt	nt	5.4*
CC(NC(=O)/C(C#N)=C/c1ccc(Cl)c([N+](=O)[O-])c1)c1ccccc1 (stereo not drawn)	-8%	-20%	-20%	-7%	-1%	-12%	nt	nt	nt	nt
Nc1ccc(O)c2c1C(=O)c1ccccc1C2=O	40µM*	35µM*	8.9µM*	32µM*	2.8µM*	28µM*	19*	3.4*	21*	43*	TbPGK inh=12µM*
COc1ccc(-c2ccc(OC)c(C3C4C=CCCC4(C)C(=O)N3Cc3ccccc3)c2)cc1OC (stereo not drawn)	-3%	-26%	nt	nt	nt	-5%	nt	nt	nt	nt
Cc1ccc2c(c1)N(CC(=O)NCc1ccccc1Br)C(=O)c1cccnc1O2	-24%	-2%	11%	nt	-4%	-4%	nt	nt	nt	nt
COc1ccc2sc(/C=C/c3ccccc3O)[n+](C)c2c1	18µM*	40µM*	50µM*	?	18µM*	-27%	67*	67*	34*	85*
N#CC(C#N)=C(N)/C(C#N)=C/c1cc(O)c(O)c(O)c1	?	8.9µM*	?	?	nt	0.79µM*	47*	nt	nt	19*
